Drawing on PubChem BioAssay (NCI), this text covers growth for 26 molecules.

What all share (test): NCI-60 one-dose screen, 48 h (100 = growth as untreated, 0 = no growth, -100 = all killed)
Holding throughout (conditions): 10 µM unless noted

For experiment [1], the system named is SK-MEL-2 melanoma.
Experiment [2] has as its system EKVX NSCLC.
Experiment [3] concerns SN12C renal.
In experiment [4] the test system is UO-31 renal.
Experiment [5] has as its system TK-10 renal.
Experiment [6] concerns ACHN renal.
Experiment [7] deals with CAKI-1 renal.
The subject of experiment [8] is A498 renal.
Experiment [9] deals with CCRF-CEM leukemia.
In experiment [10] the test system is MOLT-4 leukemia.

The panel holds about 83,000 compounds, 20% with a hit somewhere; the sample as a whole holds those more often.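 Plates (96-well) were seeded with cells, treated with compound at one concentration, and incubated for 48 hours before percent growth was determined.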 Unmarked numbers belong to inactive results. The source made the active and inactive calls. The calls were made as follows: active = growth percent below 10; inactive = the rest.

Turning to `O=C1c2cccc3cccc(c23)C(=O)N1CC#Cc1ccc2c3c(cccc13)C(=O)N(CCO)C2=O`, the growth is 102% in experiment [1]; 76.3% in experiment [2]; 90.7% in [3]; 57.3% in experiment [4]; 165% in experiment [5]; 87.1% in experiment [6]. Also, the growth in experiment [7] is 56.8%; in experiment [8], 105%; in [9] it was 80.6%; in experiment [10], 62.3%.
As for `O=C1/C(=C\c2ccco2)SC(=S)N1CCc1ccc(O)cc1`, the growth was 104% in experiment [1]; 91.1% in experiment [2]; 91.6% in experiment [3]; 54% in experiment [4]; 130% in experiment [5]; 96% in experiment [6]. For the same molecule, the growth was 83.4% in experiment [7], 97.1% in experiment [8], 44.8% in experiment [9] and 82.2% in experiment [10].
On to `Cc1ccc(-c2nn(Cc3cn(-c4cc(C)nc5ccccc45)nn3)c3ncnc(N)c23)cc1`, for which the growth in [1] was 76.2%; in experiment [2], 57.3%; in experiment [3] it was 31.1%; in experiment [4] it was 17.6%; in experiment [5], 31.8%; in experiment [6] it was 31.9%. Besides, the growth in experiment [7] is 20.8%; in [8] it was -2.48% (active); in experiment [9] it was 63.1%; in experiment [10] it was 49.9%.
Take `Cn1cc(-c2csc(-c3cn(C(=O)OC(C)(C)C)c4ccc(Br)cc34)n2)c2cccnc21`: the growth is 91.5% in [1]; 79.2% in [2]; 87.4% in [3]; 82.4% in experiment [4]; 92.5% in experiment [5]; 48.8% in [6]. Further, the growth in experiment [7] was 79.3%; in experiment [8], 96.3%; in experiment [9], 71%; in experiment [10] it was 97.4%.
Regarding `COc1ccc(/C=C/C(=O)NCCO)cc1`, the growth in [1] was 103%; in [2], 98.7%; in [3], 108%; in experiment [4], 84.6%; in experiment [5], 92%; in [6] it was 101%. For the same molecule, the growth was 90.8% in [7], 85% in [8], 104% in experiment [9] and 101% in experiment [10].
On to `N#Cc1cnc2cc(OC[C@@H](O)CO)c(NC(=O)CC3CSSC3)cc2c1Nc1ccc(OCc2cccc(F)c2)c(Cl)c1`, for which the growth in experiment [1] was -67.7% (active); in [2], -68% (active); in [3], -70.3% (active); in experiment [4], 50.5%; in [5], -60.5% (active); in [6], 3.6% (active). In addition, the growth in experiment [7] was 62.7%; in [8], -62% (active); in experiment [9], -46.4% (active); in experiment [10], -50.4% (active).
On to `CCCNc1nc(N(C)O)nc(N(C)O)n1`, for which the growth is 74.1% in experiment [1]; 36.9% in [2]; 47.1% in experiment [3]; 21.7% in experiment [4]; 65.1% in [5]; 14.5% in experiment [6]. Moreover, the growth was 25% in [7], 22.3% in experiment [8], 6.78% (active) in experiment [9] and 14.8% in experiment [10].
In the case of `C=C(C)[C@@H]1CC[C@]2(C(=O)N3CCN(C)CC3)CC[C@]3(C)[C@H](CC[C@@H]4[C@@]5(C)C/C(=C/c6ccc(C(F)(F)F)cc6)C(=O)C(C)(C)[C@@H]5CC[C@]43C)[C@@H]12`, the growth in experiment [1] was 106%; in experiment [2] it was 87.7%; in experiment [3] it was 92.9%; in [4], 73.5%; in experiment [5], 105%; in [6] it was 96.4%. Also, the growth was 68.7% in experiment [7], 97.4% in experiment [8], 88% in experiment [9] and 63.8% in [10].
With `Clc1ccccc1-c1nc(Nc2nc3ccccc3s2)nc(C(Cl)(Cl)Cl)n1`, the growth in [1] is 85.9%; in experiment [2] it was 54%; in [3], 82.6%; in experiment [4], 14.3%; in [5], 84.1%; in [6], 6.55% (active). The growth in experiment [7] is 20.9%; in experiment [8], 58.3%; in experiment [9], 92.5%; in experiment [10], 86.3%.
Consider `Cn1cc(-c2nc(-c3cn(C)c4ncccc34)cs2)c2cc(F)ccc21`, for which the growth in experiment [1] was 31.1%; in experiment [2], 55.3%; in [3], 46%; in [4] it was 51.1%; in experiment [5], 46.3%; in [6], 47.4%. Also, the growth was 20.8% in [7], 44.8% in experiment [8], 40% in [9] and 35.6% in experiment [10].
As to `C[C@H]1[C@@H]2[C@H]3CC[C@@H]4[C@@]5(C)Cc6c([nH]c7ccccc67)C(C)(C)[C@@H]5CC[C@@]4(C)[C@]3(C)CC[C@]23CO[C@]1(C)[C@@H](C(=O)/C=C/c1ccccn1)C3`, the growth in [1] is 115%; in [2], 102%; in [3] it was 87.1%; in experiment [4], 60.4%; in experiment [5], 123%; in [6], 92.4%. Further, the growth in [7] was 63%; in experiment [8], 101%; in experiment [9] it was 63%; in experiment [10] it was 78.8%.
As to `COc1cc2nc(Cl)nc(Nc3cccc(C(=O)/C=C/c4ccc(F)cc4)c3)c2cc1OC`, the growth in experiment [1] is 93.9%; in experiment [2], 71.1%; in experiment [3] it was 51.6%; in experiment [4], 53.9%; in experiment [5] it was 155%; in experiment [6] it was 20%. In addition, the growth in experiment [7] is 56.5%; in [8] it was 86.5%; in [9], 15.5%; in experiment [10], 35.7%.
With `COc1ccc(O)c(-c2cc(-c3ccc(Cl)cc3)c(C#N)c(=O)[nH]2)c1`, the growth in [1] is 37.9%; in experiment [2], 105%; in [3], 77%; in experiment [4] it was 55%; in experiment [5], 87.3%; in [6], 78.1%. Besides, the growth in experiment [7] is 73.3%; in [8], 79.6%; in [9] it was 37.2%; in experiment [10], 57.8%.
For `Cc1ccc(C)c2c1CCC2C(C)C` (stereo not given), the growth in experiment [1] is 110%; in [2], 102%; in [3], 98.6%; in experiment [4], 88.5%; in experiment [5], 95.6%; in experiment [6], 97.3%. The growth in experiment [7] was 95.8%; in experiment [8], 110%; in experiment [9] it was 93.5%; in experiment [10], 86.4%.
`O=C1C(=O)N(CCCCn2cc(-c3ccccc3)nn2)c2ccccc21`: the growth in experiment [1] is 122%; in experiment [2], 93.9%; in [3] it was 94.3%; in experiment [4], 75.3%; in experiment [5], 136%; in [6] it was 103%. Also, the growth in experiment [7] was 92%; in experiment [8] it was 110%; in [9] it was 97.2%; in [10] it was 101%.
In the case of `O=S(=O)(NCCNc1cc(-c2cn(-c3ccccc3)nc2-c2cccc(O)c2)ccn1)c1ccc(Br)cc1`, the growth is 20.7% in experiment [1]; 34.9% in experiment [2]; 34.4% in experiment [3]; 19.8% in [4]; 46.1% in experiment [5]; 23.7% in [6]. Besides, the growth in experiment [7] was 43.2%; in experiment [8], 53.7%; in experiment [9] it was 9.77% (active); in experiment [10] it was 8.59% (active).
Turning to `CC(=O)O[C@H]1CC[C@]2(C)[C@H]3C(=O)C=C4[C@@H]5C[C@](C)(C(=O)N6CCCNCC6)CC[C@]5(C)CC[C@@]4(C)[C@]3(C)CC[C@H]2C1(C)C`, the growth in [1] is 96.2%; in [2] it was 54.8%; in experiment [3], -82.1% (active); in [4], -85.5% (active); in experiment [5] it was -14.3% (active); in [6] it was -100% (active). Further, the growth is -99.3% (active) in experiment [7], 74.1% in experiment [8], -31.5% (active) in [9] and -23.6% (active) in [10].
Consider `COc1cccc(-c2nn(-c3ccccc3)cc2-c2ccnc(NCCCNS(=O)(=O)c3ccc(C(F)(F)F)cc3)c2)c1`, for which the growth is 19.3% in experiment [1]; 46.5% in experiment [2]; 23% in experiment [3]; 11.3% in experiment [4]; 42.1% in [5]; 22.4% in experiment [6]. The growth was 27.2% in experiment [7], 20.3% in experiment [8], 16.8% in experiment [9] and -0.667% (active) in [10].
Consider `CC(CNc1nc(Nc2ccc(Cl)c(Cl)c2)nc(C(Cl)(Cl)Cl)n1)N(C)C` (stereo not given), for which the growth in experiment [1] is -92.1% (active); in experiment [2] it was 18.5%; in [3], 16.2%; in experiment [4], -3.58% (active); in experiment [5], -61.7% (active); in experiment [6], 6.79% (active). In addition, the growth in [7] was -19.1% (active); in experiment [8] it was 22.8%; in experiment [9] it was -3.41% (active); in [10] it was -49.4% (active).
In the case of `COc1ccc(C2NC(=O)Nc3ccccc32)c(OC)c1` (stereo not given), the growth in experiment [1] is 102%; in experiment [2], 97%; in [3] it was 95.3%; in [4] it was 78.3%; in experiment [5], 95.5%; in experiment [6], 99.4%. Moreover, the growth was 93% in [7], 105% in [8], 101% in experiment [9] and 95.5% in experiment [10].
`Cc1ccncc1C(=O)O`: the growth in experiment [1] is 121%; in [2], 97.5%; in experiment [3], 94.6%; in [4] it was 88.7%; in [5] it was 123%; in experiment [6] it was 97.2%. Further, the growth in experiment [7] is 95.9%; in experiment [8], 89%; in experiment [9] it was 140%; in [10], 122%.
On to `O=S(=O)(NCCNc1cc(-c2cn(-c3ccccc3)nc2-c2cccc(O)c2)ccn1)c1ccc(C(F)(F)F)cc1`, for which the growth in experiment [1] was 56.2%; in experiment [2], 52.3%; in experiment [3], 33.9%; in experiment [4], -39.8% (active); in [5] it was 59.9%; in experiment [6] it was 18.3%. The growth in experiment [7] is -1.88% (active); in [8], 52.6%; in experiment [9], 16.9%; in [10] it was 4.81% (active).
For the molecule `N#Cc1c(-c2ccco2)nc2c(c(-c3ccccc3)nn2-c2ccccc2)c1-c1ccc(O)cc1`, the growth was 70.4% in experiment [1]; 56.4% in experiment [2]; 82.4% in [3]; 92% in [4]; 89.2% in [5]; 72.4% in experiment [6]. Moreover, the growth was 58.9% in experiment [7], 90.9% in [8], 41.5% in experiment [9] and 9.84% (active) in experiment [10].
On to `CCCCN1CCCCn2c1nc1c2c(=O)n(C)c(=O)n1C`, for which the growth is 91.9% in experiment [1]; 105% in [2]; 102% in experiment [3]; 93.1% in [4]; 103% in [5]; 107% in experiment [6]. Also, the growth was 95.5% in [7], 96.3% in experiment [8], 113% in experiment [9] and 96.6% in experiment [10].
Take `COc1cc(/C=N/NC(=S)NNC(=S)NC2CCCCC2)cc(OC)c1OC`: the growth is 108% in [1]; 84.1% in experiment [2]; 87.8% in experiment [3]; 70.3% in experiment [4]; 147% in [5]; 94.2% in experiment [6]. The growth is 77.7% in [7], 96.6% in experiment [8], 88.7% in [9] and 73.8% in experiment [10].
`CCN1CCN(C(=O)[C@]23CC[C@@H](C)[C@H](C)[C@H]2C2=CC[C@@H]4[C@@]5(C)C/C(=C/c6cccc(OC)c6OC)C(=O)C(C)(C)[C@@H]5CC[C@@]4(C)[C@]2(C)CC3)CC1`: the growth in experiment [1] was 84.6%; in experiment [2], 27.7%; in experiment [3], 43.2%; in experiment [4], 30.3%; in experiment [5], 95.9%; in experiment [6], 41.9%. In addition, the growth was 31.4% in experiment [7], 77.7% in experiment [8], 30.2% in [9] and 10.1% in [10].
